In paper PMC3218832:

Legend:
Assay in all cases: protein binding microarray; high values mean tight binding
Details in all cases: dsDNA, one strand shown
RELARELA (p65 homodimer) = RELARELA (p65 homodimer) (Homo sapiens, UniProt Q04206 1-307)
p50p50 homodimer = p50p50 homodimer (Homo sapiens, UniProt P19838 7-356)
p52p52 homodimer = target: T1, p52p52 homodimer (Homo sapiens, UniProt Q00653 4-332)
T1 sequence: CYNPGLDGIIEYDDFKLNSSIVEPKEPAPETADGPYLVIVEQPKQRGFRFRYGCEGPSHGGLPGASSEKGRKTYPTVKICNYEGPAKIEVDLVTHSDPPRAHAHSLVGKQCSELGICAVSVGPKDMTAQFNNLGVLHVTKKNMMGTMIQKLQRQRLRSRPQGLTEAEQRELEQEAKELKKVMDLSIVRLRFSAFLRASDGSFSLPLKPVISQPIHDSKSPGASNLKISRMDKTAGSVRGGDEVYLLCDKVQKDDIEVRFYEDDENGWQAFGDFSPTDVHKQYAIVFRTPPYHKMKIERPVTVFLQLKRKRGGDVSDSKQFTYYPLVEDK

[1] = target: RELA (p65) subunit of heterodimer;p50 subunit (Homo sapiens;Homo sapiens, UniProt Q04206;P19838 1-307;7-356)
Chain of RELA (p65) subunit of heterodimer;p50 subunit (Q04206 1-307, chain 1 of 2): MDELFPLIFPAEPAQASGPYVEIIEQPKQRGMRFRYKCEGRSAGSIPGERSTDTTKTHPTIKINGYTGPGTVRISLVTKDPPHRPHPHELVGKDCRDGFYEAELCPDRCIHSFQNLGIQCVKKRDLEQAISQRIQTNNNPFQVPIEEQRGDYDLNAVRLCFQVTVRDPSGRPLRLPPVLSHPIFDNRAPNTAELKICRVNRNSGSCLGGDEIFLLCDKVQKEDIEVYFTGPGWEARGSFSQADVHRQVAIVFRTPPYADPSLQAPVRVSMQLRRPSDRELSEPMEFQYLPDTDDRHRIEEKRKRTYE
Chain of RELA (p65) subunit of heterodimer;p50 subunit (P19838 7-356, chain 2 of 2): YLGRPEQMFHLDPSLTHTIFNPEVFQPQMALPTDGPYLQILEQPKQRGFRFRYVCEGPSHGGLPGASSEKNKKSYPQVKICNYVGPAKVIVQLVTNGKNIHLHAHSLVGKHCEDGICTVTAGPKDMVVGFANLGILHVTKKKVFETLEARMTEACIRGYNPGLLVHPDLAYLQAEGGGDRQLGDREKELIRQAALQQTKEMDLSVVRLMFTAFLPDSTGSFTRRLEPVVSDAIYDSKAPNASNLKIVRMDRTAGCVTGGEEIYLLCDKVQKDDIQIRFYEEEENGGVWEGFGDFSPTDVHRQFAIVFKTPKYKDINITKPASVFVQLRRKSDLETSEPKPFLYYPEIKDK

[2] = target: RELA (p65) subunit of heterodimer;p52 subunit (Homo sapiens;Homo sapiens, UniProt Q04206;Q00653 1-307;4-332)
RELB subunit;p50 subunit = RELB subunit;p50 subunit (Homo sapiens;Homo sapiens, UniProt Q01201;P19838 120-401;7-356)
RELB subunit;p52 subunit = target: T2, RELB subunit;p52 subunit (Homo sapiens;Homo sapiens, UniProt Q01201;Q00653 120-401;4-332)
T2 sequence 1: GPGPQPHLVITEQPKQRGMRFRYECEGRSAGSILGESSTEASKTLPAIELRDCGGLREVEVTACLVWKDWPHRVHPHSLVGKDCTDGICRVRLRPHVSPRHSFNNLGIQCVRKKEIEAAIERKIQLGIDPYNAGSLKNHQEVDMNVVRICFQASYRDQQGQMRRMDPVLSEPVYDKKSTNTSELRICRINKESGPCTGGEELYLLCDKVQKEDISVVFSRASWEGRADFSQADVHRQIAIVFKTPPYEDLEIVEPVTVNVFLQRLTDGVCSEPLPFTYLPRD
T2 sequence 2: T1 sequence

[3] = target: C-Rel subunit;p50 subunit (Homo sapiens;Homo sapiens, UniProt Q04864;P19838 1-285;7-356)
[4] = target: T3, C-Rel subunit;p52 subunit (Homo sapiens;Homo sapiens, UniProt Q04864;Q00653 1-285;4-332)
T3 sequence 1: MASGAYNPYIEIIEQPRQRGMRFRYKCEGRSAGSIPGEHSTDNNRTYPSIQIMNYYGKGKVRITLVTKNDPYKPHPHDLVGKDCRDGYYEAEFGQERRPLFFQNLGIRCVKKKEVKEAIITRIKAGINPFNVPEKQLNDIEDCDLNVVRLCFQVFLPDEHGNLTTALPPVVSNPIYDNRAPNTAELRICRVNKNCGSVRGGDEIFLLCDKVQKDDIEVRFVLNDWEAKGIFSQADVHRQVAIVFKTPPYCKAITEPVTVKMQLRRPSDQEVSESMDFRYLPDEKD
T3 sequence 2: T1 sequence

Chain of RELARELA (p65 homodimer) (Q04206 1-307): as the sequence (Q04206 1-307, chain 1 of 2) above
Chain of p50p50 homodimer (P19838 7-356): as the sequence (P19838 7-356, chain 2 of 2) above

Sequence	binding signal (RELARELA (p65 homodimer)) [z-score]	binding signal (p50p50 homodimer) [z-score]	binding signal (p52p52 homodimer) [z-score]	binding signal [1] [z-score]	binding signal [2] [z-score]	binding signal (RELB subunit;p50 subunit) [z-score]	binding signal (RELB subunit;p52 subunit) [z-score]	binding signal [3] [z-score]	binding signal [4] [z-score]
CAGTTCTTCCC	1.2	-0.0833	-0.0924	0.385	0.0986	-0.231	-0.179	0.641	0.366
AGATGTTTCCC	1.63	0.332	0.359	0.89	0.674	0.348	0.51	1.05	0.783
GAGATTTTCCT	1.17	-0.538	-0.404	-0.116	-0.119	-0.659	-0.507	0.14	0.077
CAAAGCCTCCC	-0.873	-0.992	-0.631	-0.874	-0.823	-0.859	-0.707	-1.19	-0.839
CGGGAAGCCCT	0.636	-0.369	-0.0378	-0.188	0.0317	-0.513	-0.178	-0.133	0.19
GAAGGTCTCCT	-0.533	-2.58	-0.69	-0.982	-0.897	-1.22	-1.02	-1.58	-0.76
AAATGTATCCT	-0.258	-1.3	-0.661	-0.932	-0.782	-0.907	-0.763	-1.32	-0.746
CGAGATACCCC	-0.193	0.305	0.114	0.439	0.228	0.539	0.921	0.515	0.344
CGAAAAATCCT	0.627	-0.702	-0.361	-0.584	-0.435	-0.775	-0.584	-0.32	-0.29
CAGAAGATCCT	-1.03	-2.16	-0.765	-1.33	-1.13	-1.3	-1.12	-1.5	-1.07
AGGAGCCTCCC	-0.27	-0.831	-0.599	-0.748	-0.852	-0.76	-0.789	-0.995	-0.719
AGAAATACCCT	0.554	1.28	1.33	1.55	1.35	1.21	1.27	0.817	1.68
GAGGATTCCCC	2	1.1	2.67	2.18	2.19	2.43	2.09	1.54	2.11
GAAAAGGCCCC	-0.413	0.523	0.108	0.289	0.416	0.151	0.246	-0.101	0.313
CGGTATGTCCT	0.15	-0.81	-0.37	-0.663	-0.702	-0.895	-0.675	-0.815	-0.489
